Screens deposited in PubChem BioAssay by National Center for Advancing Translational Sciences (NCATS).
JMJD2A Tudor – inhibitors of human JMJD2A Tudor domain | O75164 | hit rate 4.4% among 390,000 | Potency, µM (doses to about 114 µM), without a hit: at the highest dose activity change, negative = inhibition, usual class: inhibitors | AlphaScreen JMJD2A-Tudor / H3K4me3 peptide binding | AID 504339; further: potency means the concentration at half of the fitted maximal effect; on the % scale 0 is the no-effect control and ±100 the full control effect; nearly all actives have a fitted effect of over 50% in size
HP1b binding inh – HP1-beta chromodomain-methylated histone interaction inhibition; Potency, µM (highest dose often 114 µM), for inactives: at the highest dose activity change, negative = inhibition, most hits filed as inhibitors; hit rate 0.56% among 390,000; P83916; AlphaScreen HP1-beta / biotin-H3K9me3 peptide binding; further: potency means the concentration at half of the fitted maximal effect; nearly all actives have a fitted effect of over 70% in size
Target sequence (P83916 whole entry, looked up): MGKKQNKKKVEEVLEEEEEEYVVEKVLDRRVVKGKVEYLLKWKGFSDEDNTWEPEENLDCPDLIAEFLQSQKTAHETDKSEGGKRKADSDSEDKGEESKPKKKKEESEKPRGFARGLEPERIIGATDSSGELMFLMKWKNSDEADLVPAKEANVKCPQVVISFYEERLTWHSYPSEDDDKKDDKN
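AlphaScreen: HP1-beta (50 nM) preformed 30 min with biotin-H3(1-18)K9me3 peptide (50 nM) in PBS pH 7.4, 0.01% Tween-20. Compound added for 30 min at RT, then streptavidin donor/nickel chelate acceptor beads (10 ug/mL) for 30 min.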
CtBP-E1A inh – CtBP/E1A binding inhibition. hit rate 0.49% among 340,000. AlphaScreen GST-E1A/His-CtBP binding, 1536-well; stronger effect = lower value. activity change, % (test concentration not listed); in the data active means activity change below about -65%; inconclusive means mostly about -30% to -63%; further: on the % scale 0 is the no-effect control and ±100 the full control effect
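GST-E1A and His-tagged CtBP (125 nM each as 5X stock) were preincubated with pin-transferred compound for 2 h at 37 °C in the dark, then glutathione donor and nickel acceptor beads were added for 1 h before AlphaScreen reading.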
Six1-Eya2 inh – blocks human Six1 binding to Eya2; AlphaScreen GST-Six1/His-Eya2 binding, biochemical; stronger effect = lower value; activity change, % (no concentration beside the values); Q15475+O00167; AID 651725; hit rate 0.56% among 360,000; in the data active means activity change below about -65%; inconclusive means mostly about -30% to -63%; further: on the % scale 0 is the no-effect control and ±100 the full control effect
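AlphaScreen luminescence read after one hour at 37 °C in darkness. Pin-transferred compounds met GST-Six1 and His-Eya2 protein (5X stock 250 nM/500 nM) plus glutathione donor and Ni-chelate acceptor beads (5X, 50 ug/mL).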
G9a block – inhibitors of human histone lysine methyltransferase G9a | Q96KQ7 | G9a H3K9 monomethylation, AlphaScreen, 2 h | Potency, µM (titrated, usually from 102 µM), without a hit: at the highest dose activity, negative = inhibition, hits mostly inhibitors | hit rate 8.8% among 350,000; further: potency means the concentration at half of the fitted maximal effect; on the % scale 0 is the no-effect control and ±100 the full control effect; nearly all actives have a fitted effect of over 75% in size
Target sequence (Q96KQ7 913-1193 limits assumed): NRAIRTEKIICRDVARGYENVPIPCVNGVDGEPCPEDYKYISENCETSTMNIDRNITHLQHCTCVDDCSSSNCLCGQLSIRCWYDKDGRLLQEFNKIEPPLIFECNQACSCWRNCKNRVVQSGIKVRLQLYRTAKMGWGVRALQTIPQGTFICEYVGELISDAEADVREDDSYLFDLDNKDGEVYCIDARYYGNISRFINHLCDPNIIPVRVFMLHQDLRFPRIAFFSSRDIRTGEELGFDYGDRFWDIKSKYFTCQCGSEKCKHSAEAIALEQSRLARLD
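AlphaScreen detection with an anti-monomethyl H3K9 antibody quantified product after a 2 h room-temperature reaction containing 500 nM biotinylated H3K9 peptide, 20 µM SAM and 20 nM enzyme, which had been preincubated 15 min with compound.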
BAZ2B block – BAZ2B (human) inhibition | Potency, µM (top dose mostly 114 µM), for the others: at the highest dose activity change, negative = inhibition, hits mostly inhibitors | AlphaScreen BAZ2B-H3K14Ac peptide displacement | Q9UIF8 | hit rate 4.4% among 360,000; further: potency means the concentration at half of the fitted maximal effect; on the % scale 0 is the no-effect control and ±100 the full control effect; nearly all actives have a fitted effect of over 60% in size
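Complex of BAZ2B and biotin-H3K14Ac (50 nM apiece) forms over 30 min at RT, then faces library compounds up to 110 uM for another 30 min; AlphaScreen beads added, 20 min dark incubation, luminescence read.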
Active calls of the source: *; u = inconclusive; x = no result given; [ ] = another dose, or the depositor's remark. Compounds with a hit are over-represented: about 10% of the library has one in this group of screens. Unless noted, the call rests on the fitted dose curve; in most records, active means well fitted inhibition curve with a large enough effect; inconclusive means small, poorly fitted or top-dose-only effect; inactive means no such curve, though single readings can be large or run the other way.

SMILES	JMJD2A Tudor	HP1b binding inh	CtBP-E1A inh	Six1-Eya2 inh	G9a block	BAZ2B block
CN(C)CC(C)(C)CNS(=O)(=O)c1cccc(Cl)c1Cl	50.1µM*	26.3%	-1.5	9.9	8.91µM*	11.4%
CC1CN(C(=O)C(C)N2CCN(c3cccc(Cl)c3)CC2)CC(C)O1 (stereo not drawn)	63.1µM*	u	0.0	4.1	34.6%	-2.8%
O=C(N/N=C/c1ccccc1O)C1SCCCS1	u	47.5%	-95.0*	-91.9*	62.2%	79.4µM*
COC1=C(Nc2ccc(O)cc2)C(=O)c2ccccc2C1=O	44.7µM*	50.1µM*	u	u	28.2µM*	39.8µM*
CCSc1nnc(NC(=O)C2Cc3ccccc3CN2C(=O)c2ccco2)s1 (stereo not drawn)	79.4µM*	25.6%	-6.9	-7.7	u	u
CN1CCc2c(sc3nc(SCC(=O)NCc4ccco4)n(-c4ccccc4)c(=O)c23)C1	-13.6%	40.3%	x	-5.2	44.7µM*	u
Cc1nn2c(=O)cc(COc3ccc(/C=C(\C#N)C(=O)Nc4ccccc4)cc3Cl)nc2s1	-25.5%	4.3%	x	x	-19.9%[59 µM]	u
Cn1c(CSCc2ccc(F)cc2)n[nH]c1=S	28.2µM*	11.2%	x	0.2	x	-8.9%
CCN1CCN(C(=O)c2cnn(-c3ccc(F)cc3)c2-n2cccc2)CC1	1.4%	42.5%	x	x	5.7%[59 µM]	-1.9%
NC(=O)c1cccnc1Oc1ccc(Cl)cc1	-11.4%	12.7%	-1.7	1.5	x	-19.9%
Oc1cccc(C(=S)N2CCCCC2)c1	-9.8%[11.4 µM]	-23.3%	x	-1.8	31.6µM*	-20.4%
Cn1cc(-c2cc3n(n2)CCC(=O)N3CCCC(=O)Nc2ccccc2Cl)c2ccccc21	-23.6%	8.3%[57 µM]	x	x	-10.2%[59 µM]	-9.0%
COCc1nnc(NC(=O)c2ccc(Cl)cc2[N+](=O)[O-])s1	-9.3%	-7.7%	-2.8	4.8	15.8µM*	4.6%
COc1cccc(N2CC(NC(=O)c3ccc(S(=O)(=O)N4CCCCC4)cc3)CC2=O)c1 (stereo not drawn)	-17.5%	28.2%	x	x	-12.4%[59 µM]	2.9%
O=C(Nc1ccc(Cl)cc1)C1CCCN(S(=O)(=O)c2ccc3[nH]c(=O)ccc3c2)C1 (stereo not drawn)	-3.7%	76.8%	x	x	7.8%[59 µM]	3.6%
COc1cccc(CNC(=O)C2CCN(C(=O)c3cnn(-c4ccccc4)c3-n3cccc3)CC2)c1	-16.1%	32.0%	x	x	-5.8%[59 µM]	-5.1%
CCc1cccc(NC(=O)Cn2nc(C)c3sc4ccccc4c3c2=O)c1	-27.2%	24.3%	x	x	u	-17.1%
CC(=O)c1ccc(Nc2ccc(-c3ccccc3C)nn2)cc1	-31.6%	10.2%	u	u	x	79.4µM*
O=C(Cn1ncn2c(cc3ccccc32)c1=O)NCc1ccco1	u	7.3%	12.7	-12.9	u	50.1µM*
COc1ccc(CCNC(=O)CNCCc2ccc(F)cc2)cc1	22.4µM*	-18.9%	x	5.7	-17.7%	79.4µM*
Cc1c(NC(=O)C(C)OC(=O)/C=C/c2ccco2)c(=O)n(-c2ccccc2)n1C (stereo not drawn)	20µM*	44.7µM*	1.9	-13.5	u	50.1µM*
CCn1c(CNC(=O)c2ccc(OC)cc2)nnc1SCC(=O)Nc1ccc(OC)cc1	5.4%	29.2%	x	x	7.2%[59 µM]	-4.4%
O=C(CSc1nc2ccccc2c(=O)n1-c1ccccc1)N1CCC1	-10.2%	31.8%	x	-6.1	-5.2%	-17.8%
CCc1ccccc1NC(=O)c1ncoc1-c1ccco1	-5.6%	21.0%	x	x	5.3%[59 µM]	-9.7%
CS(=O)(=O)c1ccc(SCC(=O)NC2CCS(=O)(=O)C2)c([N+](=O)[O-])c1 (stereo not drawn)	0.7%	17.1%	20.1	7.9	31.6µM*	-9.4%
SMILES	JMJD2A Tudor	HP1b binding inh	CtBP-E1A inh	Six1-Eya2 inh	G9a block	BAZ2B block
Cc1ccc(C)c(OC(=O)CSc2nnc(-c3ccc4c(c3)OCO4)o2)c1	-19.5%	7.2%	x	x	-28.1%[59 µM]	-3.5%
O=C(NCCN1CCOCC1)c1c(O)nc2sccn2c1=O	31.6µM*	3.6%	-3.5	3.8	u	-28.4%
CCOC(=O)C1CCCN(C(=O)c2cccc(NC(=O)c3nsc4ccccc34)c2)C1 (stereo not drawn)	-14.9%	25.4%[57 µM]	x	x	-41.2%[59 µM]	u
CCN(CC)C(=O)C1CCCN(Cc2ccc3c(c2)OCO3)C1 (stereo not drawn)	7.08µM*	-57.8%	-0.9	12.7	8.91µM*	u
S=c1[nH]c2ccc3ccccc3c2[nH]1	-16.0%	25.4%	-5.1	4.6	x	u
Cc1ccc(C)c(CN2C(=O)c3ccccc3S(=O)c3ccc(C(=O)NCCC4=CCCCC4)cc32)c1 (stereo not drawn)	-16.2%	22.3%	x	x	-11.4%[59 µM]	-15.2%
CC(C(=O)Nc1ccc(OCc2ccccc2)cc1)N1CCCC1 (stereo not drawn)	-22.8%	23.1%	-2.5	-3.1	u	1.6%
COc1ccc(-c2nc3scc(CCNS(=O)(=O)c4cccc(C(C)=O)c4)n3n2)cc1	-25.6%	8.9%	x	x	-6.1%[59 µM]	-16.1%
O=C(NCc1cccs1)c1ccc2c(=O)n3nc(Nc4ccccc4)sc3nc2c1	u	56.3%	x	x	6.4%[59 µM]	-1.8%
CCCn1c(O)c(N=Nc2ccc3ccccc3n2)c2ccccc21	-4.8%	39.5%	-1.6	1.6	32.5%[59 µM]	5.6%
CCOc1ccc2c(c1)[N+](C)(C)C(C)(C)C=C2C	17.8µM*	3.2%	-18.6	2.2	u	-15.7%
Cc1cc(Nc2ccc(C(C)C)cc2)nc(-n2nc(C)cc2C)n1	u	18.8%[57 µM]	x	x	8.4%[59 µM]	-37.6%
Cc1csc2nc(COc3ccc(NC(=O)COc4ccccc4F)cc3)cc(=O)n12	-12.9%	25.3%	x	x	u	-3.7%
Nc1ccc(Oc2ccccc2-c2ccccc2)cc1	50.1µM*	u	-21.0	-18.9	x	x
CC(=O)N1c2ccc(S(=O)(=O)N3CCCCCC3)cc2CC1C(=O)NCc1cccc(C)c1 (stereo not drawn)	1.0%	32.5%	x	x	0.3%[12.7 µM]	-9.3%
COc1ccc(S(=O)(=O)Nc2cc(SCC(=O)O)c(O)c3ccccc23)cc1	20µM*	12.6µM*	x	u	2µM*	39.8µM*
CC(=O)c1ccc(N2Cc3ccccc3/C2=N\C(=O)Nc2ccccc2)cc1	-17.5%	22.4%	-2.1	-1.9	8.9%	10.8%
O=S(=O)(c1ccc(Br)cc1)c1nc(-c2ccco2)oc1NCCCn1ccnc1	u	-0.9%	8.2	u	44.7µM*	50.1µM*
O=[N+]([O-])c1cccc(-c2ccc(CN3CCN(c4ccccc4)CC3)o2)c1	35.5µM*	u	-24.0	u	39.8µM*	44.7µM*
COc1ccc(N2Cc3ccccc3C2=NC(=O)c2cncc(Br)c2)cc1	u	10.6%	x	1.8	31.6µM*	-30.1%
CSCc1ccc(C(=O)N2CCCC(Nc3ccc4c(c3)OCCO4)C2)o1 (stereo not drawn)	-22.8%	14.4%	-3.1	-9.5	79.4µM*	-34.6%[57.1 µM]
